Results filed as inconclusive are left out. Active and inactive are the calls of the source. Calls follow the shape of the dose curve; as a rule, active = well fitted cell-killing curve with a large enough effect; inconclusive = small, poorly fitted or top-dose-only effect, or effect the other way; inactive = flat fitted curve, though single readings scatter.
Experiments:
Assay in all cases: Primary qHTS to identify gynecologic anti-cancer compounds using libraries of approved drugs and bioactive compounds (AID 1345084); also: nearly all actives have a fitted effect of over 55% in size
[1] = test system: Hek293T; settings: Gynecologic cancer cell panel viability, ATPlite luminescence, 48 h, control line for the selectivity index; series mostly up to 57.5 µM
How it was run: (§1)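 Cells, 1,000 per well, were allowed to settle for 16 h at 37 C before compound addition. Five concentrations were tested for 48 h, and viability was read by ATPlite luminescence after 15 min at room temperature.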

[2] = test system: JEG-3; settings: Gynecologic cancer cell panel viability, ATPlite luminescence, 48 h; series mostly up to 57.5 µM
How it was run: as §1

[3] = test system: OV90; settings: Gynecologic cancer cell panel viability, ATPlite luminescence, 48 h; series mostly up to 57.5 µM
How it was run: as §1

[4] = test system: PA-1; settings: Gynecologic cancer cell panel viability, ATPlite luminescence, 48 h; series mostly up to 57.5 µM
How it was run: as §1

[5] = test system: SKOV3; settings: Gynecologic cancer cell panel viability, ATPlite luminescence, 48 h; series mostly up to 57.5 µM
How it was run: as §1

[6] = test system: Tov-21-G; settings: Gynecologic cancer cell panel viability, ATPlite luminescence, 48 h; series mostly up to 57.5 µM
How it was run: as §1

[7] = test system: Tov112D; settings: Gynecologic cancer cell panel viability, ATPlite luminescence, 48 h; series mostly up to 57.5 µM
How it was run: as §1
% is scaled to controls: 0 for no effect and ±100 for the full control effect.

CN[C@H]1[C@H](O)[C@H](O[C@@H]2[C@@H](O)[C@H](O[C@H]3O[C@H]([C@H](C)O)[C@@H](O)[C@H](O)[C@H]3N)[C@@H](N)C[C@H]2N)OC[C@@]1(C)O
inactive: Potency [1] | Potency [2] | Potency [3] | Potency [4] | Potency [5] | Potency [6] | Potency [7]

CCc1[nH]c2ccc(OC)cc2c1CCN(C)C
inactive: Potency [1] | Potency [2] | Potency [3] | Potency [4] | Potency [5] | Potency [6] | Potency [7]

CCCCCOc1cc2c(cc1-c1cc(/C=C/C(=O)O)ccc1O)C(C)(C)CCC2(C)C
inactive: Potency [1] | Potency [2] | Potency [3] | Potency [4] | Potency [5] | Potency [6] | Potency [7]

CN1C(=O)c2ccccc2NC(=O)C1Cc1ccccc1 (stereo unspecified)
inactive: Potency [1] | Potency [2] | Potency [3] | Potency [4] | Potency [5] | Potency [6] | Potency [7]

COCC1OC(=O)c2coc3c2C1(C)C1=C(C3=O)C2CCC(=O)C2(C)CC1O (stereo unspecified)
inactive: Potency [1] | Potency [2] | Potency [3] | Potency [4] | Potency [5] | Potency [6] | Potency [7]

C/C=C(\C)C(=O)O[C@H]1[C@H](OC(C)=O)[C@]2(CO)[C@H](O)[C@H](O)[C@]3(C)C(=CCC4[C@@]5(C)CC[C@H](O[C@@H]6O[C@H](C(=O)O)[C@@H](O)[C@H](O[C@@H]7OC[C@H](O)[C@H](O[C@@H]8OC[C@H](O)[C@H](O)[C@H]8O)[C@H]7O)[C@H]6O[C@@H]6O[C@H](CO)[C@@H](O)[C@H](O)[C@H]6O)C(C)(C)C5CC[C@]43C)[C@@H]2CC1(C)C (stereo partly specified)
inactive: activity change, negative = cytotoxicity [1] -2.46% [at 6.55 µM] | activity change, negative = cytotoxicity [2] -2.67% [at 6.55 µM] | activity change, negative = cytotoxicity [3] -10.1% [at 6.55 µM] | activity change, negative = cytotoxicity [4] -1.59% [at 6.55 µM] | activity change, negative = cytotoxicity [5] 6.49% [at 6.55 µM] | activity change, negative = cytotoxicity [6] 19.4% [at 6.55 µM] | activity change, negative = cytotoxicity [7] 8.32% [at 6.55 µM]

CCc1c(C(=O)C(N)=O)c2c(OCC(=O)OC)cccc2n1Cc1ccccc1
inactive: Potency [1] | Potency [2] | Potency [3] | Potency [4] | Potency [5] | Potency [6] | Potency [7]

COC1CC(OC2CCC3(C)C(=CCC4C3CCC3(C)C(C(C)OC5OC(COC6OC(CO)C(O)C(O)C6O)C(O)C(O)C5O)CCC43O)C2)OC(C)C1OC1OC(C)C(O)C(OC)C1O (stereo unspecified)
inactive: activity change, negative = cytotoxicity [1] 5.95% [at 11.6 µM] | activity change, negative = cytotoxicity [2] -7.91% [at 11.6 µM] | activity change, negative = cytotoxicity [3] 0.938% [at 11.6 µM] | activity change, negative = cytotoxicity [4] 2.38% [at 11.6 µM] | activity change, negative = cytotoxicity [5] 25.2% [at 11.6 µM] | activity change, negative = cytotoxicity [6] 6.16% [at 11.6 µM] | activity change, negative = cytotoxicity [7] -0.166% [at 11.6 µM]

Cn1ncnc1COc1nn2c(-c3c(F)cccc3F)nnc2cc1C1CCC1
inactive: Potency [1] | Potency [2] | Potency [3] | Potency [4] | Potency [5] | Potency [6] | Potency [7]

O=C(N1CCOCC1)N1CCN(c2ccc(Cl)cc2)CC1
inactive: Potency [1] | Potency [2] | Potency [3] | Potency [4] | Potency [5] | Potency [6] | Potency [7]

CCCN1CCO[C@H]2c3cc(O)ccc3OC[C@@H]21
inactive: Potency [1] | Potency [2] | Potency [3] | Potency [4] | Potency [5] | Potency [6] | Potency [7]

CCC(C)(C#N)O[C@@H]1O[C@H](CO)[C@@H](O)[C@H](O)[C@H]1O (stereo partly specified)
inactive: Potency [1] | Potency [2] | Potency [3] | Potency [4] | Potency [5] | Potency [6] | Potency [7]

CC(CCc1ccc(O)cc1)O[C@@H]1O[C@H](CO[C@H]2OC[C@](O)(CO)[C@H]2O)[C@@H](O)[C@H](O)[C@H]1O (stereo partly specified)
inactive: Potency [1] | Potency [2] | Potency [3] | Potency [4] | Potency [5] | Potency [6] | Potency [7]

CCN1C[C@]2(OC(=O)c3ccccc3NC(C)=O)CC[C@H](OC)[C@@]34[C@@H]2C[C@@H]([C@@H]13)[C@@]1(O)C[C@H](OC)[C@H]2C[C@@H]4[C@]1(O)[C@H]2OC
inactive: Potency [1] | Potency [2] | Potency [3] | Potency [4] | Potency [5] | Potency [6] | Potency [7]

CC(=O)OC1CC(O)C2(C)C(CC(OC(C)=O)C3(C)C2CCC2(C)C(c4ccoc4)C(=O)C4OC423)C1(C)C (stereo unspecified)
inactive: Potency [1] | Potency [2] | Potency [3] | Potency [4] | Potency [5] | Potency [6] | Potency [7]

CN(C(=O)Cc1ccccc1)C(CN1CCCC1)c1ccccc1 (stereo unspecified)
inactive: Potency [1] | Potency [2] | Potency [3] | Potency [4] | Potency [5] | Potency [6] | Potency [7]

COc1cc(C(=O)O[C@H]2[C@@H]3C=CO[C@@H](O[C@@H]4O[C@H](CO)[C@@H](O)[C@H](O)[C@H]4O)[C@@H]3[C@@]3(CO)O[C@@H]23)ccc1O
inactive: Potency [1] | Potency [2] | Potency [3] | Potency [4] | Potency [5] | Potency [6] | Potency [7]

C[C@@](O)(COc1ccc(C#N)cc1)C(=O)Nc1ccc(C#N)c(C(F)(F)F)c1
inactive: Potency [1] | Potency [2] | Potency [3] | Potency [4] | Potency [5] | Potency [6] | Potency [7]

— PubChem BioAssay (NCATS)
